Laboratory results as given in PubChem BioAssay.
Calls of active or inactive are those of the source.

How the values were obtained:
[1] = small molecules captured by biotinylated probe aFSTL3 – biochemical, small-molecule microarray, fluorescence 635/667, stem cell growth factor project, primary screen (AID 1064); conditions: higher = more signal;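 further: measures binding of the biotinylated anti-FSTL3 antibody to printed compounds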
[2] = binders from COS7 lysate, DM2A8 probe, primary screen, torsin A project, cell lysate, small-molecule microarray, fluorescence 635/667 (AID 1065); conditions: higher = more signal, COS7 lysate expressing mutant human TOR1A
[3] = small molecules captured by biotinylated probe aFGF2 – biochemical, small-molecule microarray, fluorescence 635/667, stem cell growth factor project, primary screen (AID 1067); conditions: higher = more signal;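 further: measures binding of biotinylated aFGF2 protein to printed compounds on slides; z-score merges feature fluorescence and signal-to-noise across triplicate slides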
[4] = small molecules captured by biotinylated probe aFGF10 – biochemical, small-molecule microarray, fluorescence 635/667, stem cell growth factor project, primary screen (AID 1071); conditions: higher = more signal;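 further: score merges 667 nm spot intensity and signal to noise from triplicate slides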
[5] = biological target: Neurogenic locus notch homolog protein 2 (Homo sapiens) (UniProt Q04721); assay: small molecules binding Notch2 protein – biochemical, small-molecule microarray, 635 nm fluorescence, stem cell growth factors, primary screen (AID 1073); conditions: higher = more signal
[6] = biological target: Pro-neuregulin-1, membrane-bound isoform (Homo sapiens) (UniProt Q02297); assay: small molecules binding neuregulin-1 protein – biochemical, small-molecule microarray, fluorescence 635/667, psychiatric disease protein project, primary screen (AID 1075); conditions: NRG1 binding, 635 nm fluorescence, higher = more signal;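 further: score combines 667 nm spot fluorescence with signal to noise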
[7] = system: Neuregulin-1 EGF-like domain; assay: small molecules binding NRG1 EGF domain – biochemical, small-molecule microarray, 635 nm fluorescence, primary screen (AID 1081); conditions: higher = more signal;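 further: binding of the protein to compounds printed on small-molecule microarray slides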
[8] = FRG1 expression reporter modulators in myotubes – cell-based, C2C12 myotubes, firefly/Renilla luciferase, luminescence, FRG1 inhibition for FSHD, primary screen (AID 1084); conditions: FRG1 promoter luciferase, higher = more signal, called active from +8 up or from −8 down
[9] = small molecules captured by biotinylated probe aFST – biochemical, small-molecule microarray, fluorescence 635/667, stem cell growth factor project, primary screen (AID 1086); conditions: higher = more signal;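 further: score merges 667 nm fluorescence with signal-to-noise of each printed compound spot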
[10] = binders of probe aHhip on microarray, primary screen, stem cell growth factor project, biochemical, small-molecule microarray, fluorescence 635/667 (AID 1087); conditions: higher = more signal;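 further: score merges spot fluorescence at 667nm with spot signal to noise ratio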
[11] = system: PRMT1 (protein arginine N-methyltransferase 1); assay: small molecules binding arginine methyltransferase PRMT1 – biochemical, small-molecule microarray, 635 nm fluorescence, primary screen (AID 1088); conditions: higher = more signal;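 further: binding of Prmt1 protein to compounds spotted on small-molecule microarray slides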
[12] = growth effects on S. cerevisiae YJM789 – YJM789 clinical isolate, OD600, 24 h, basal, primary screen (AID 1089); conditions: higher = more signal, called active from +8 up or from −8 down;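 further: growth of clinical yeast isolate S. cerevisiae YJM 789 seeded 1000 cells per well; test concentration not given here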
[13] = S. pombe growth modifiers, basal conditions – strain 972, OD600, 24 h, no modulator, primary screen (AID 1090);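 further: basal condition with compound alone and no growth modifier present; test concentration not given here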; conditions: S. pombe 972 growth, higher = more signal, called active from +8 up or from −8 down
[14] = budding yeast growth modifiers under rapamycin – strain BY4716, OD600, 96 h, primary screen (AID 1091); further: test concentration not given here; conditions: S. cerevisiae BY4716 + rapamycin, higher = more signal, called active from +8 up or from −8 down
[15] = biological target: Torsin-1A-interacting protein 2 (Homo sapiens) (UniProt Q8NFQ8); assay: small molecules binding lysate-expressed LULL1 – cell lysate, human LULL1 lysate, 635/667 nm fluorescence, primary screen (AID 1092); conditions: small-molecule microarray, hLULL1 lysate binding, 635 nm fluorescence; higher = more signal;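 further: probe is lysate of COS7 cells overexpressing human LULL1; score merges per-feature 667 nm fluorescence with signal-to-noise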
[16] = optical density change of DRC41 E. coli – strain DRC41, OD650, 24 h, E. coli filamentation project, primary screen (AID 1093);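 further: MC1000 strain lacking acrAB efflux and sulA so SOS filamentation is blocked; test concentration not given here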; conditions: E. coli DRC41 growth, higher = more signal, called active from +8 up or from −8 down
[17] = probe aLefty2 binding to arrayed compounds – biochemical, biotinylated probe, 635/667 nm fluorescence, primary screen (AID 1094); conditions: small-molecule microarray, higher = more signal;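 further: score merges spot fluorescence near 667 nm with spot signal-to-noise ratio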
[18] = system: Noggin (protein binding on small-molecule microarray); assay: small molecules binding Noggin protein – biochemical, 635/667 nm fluorescence, primary screen (AID 1095); conditions: 635 nm fluorescence, higher = more signal;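 further: score merges 667 nm feature fluorescence with signal to noise over triplicate slides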
[19] = biological target: Neurogenic locus notch homolog protein 3 (Homo sapiens) (UniProt Q9UM47); assay: small molecules binding NOTCH3 protein – biochemical, 635/667 nm fluorescence, primary screen (AID 1096); conditions: small-molecule microarray, 635 nm fluorescence, higher = more signal
[20] = probe aEGFR binding to arrayed compounds – biochemical, biotinylated probe, 635/667 nm fluorescence, primary screen (AID 1097); conditions: small-molecule microarray, higher = more signal;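 further: probe is a biotinylated anti-EGFR antibody binding compounds printed on slides; score combines fluorescence near 667 nm and signal to noise of each spot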

Chain of Neurogenic locus notch homolog protein 3 (Homo sapiens) (Q9UM47 whole entry, looked up): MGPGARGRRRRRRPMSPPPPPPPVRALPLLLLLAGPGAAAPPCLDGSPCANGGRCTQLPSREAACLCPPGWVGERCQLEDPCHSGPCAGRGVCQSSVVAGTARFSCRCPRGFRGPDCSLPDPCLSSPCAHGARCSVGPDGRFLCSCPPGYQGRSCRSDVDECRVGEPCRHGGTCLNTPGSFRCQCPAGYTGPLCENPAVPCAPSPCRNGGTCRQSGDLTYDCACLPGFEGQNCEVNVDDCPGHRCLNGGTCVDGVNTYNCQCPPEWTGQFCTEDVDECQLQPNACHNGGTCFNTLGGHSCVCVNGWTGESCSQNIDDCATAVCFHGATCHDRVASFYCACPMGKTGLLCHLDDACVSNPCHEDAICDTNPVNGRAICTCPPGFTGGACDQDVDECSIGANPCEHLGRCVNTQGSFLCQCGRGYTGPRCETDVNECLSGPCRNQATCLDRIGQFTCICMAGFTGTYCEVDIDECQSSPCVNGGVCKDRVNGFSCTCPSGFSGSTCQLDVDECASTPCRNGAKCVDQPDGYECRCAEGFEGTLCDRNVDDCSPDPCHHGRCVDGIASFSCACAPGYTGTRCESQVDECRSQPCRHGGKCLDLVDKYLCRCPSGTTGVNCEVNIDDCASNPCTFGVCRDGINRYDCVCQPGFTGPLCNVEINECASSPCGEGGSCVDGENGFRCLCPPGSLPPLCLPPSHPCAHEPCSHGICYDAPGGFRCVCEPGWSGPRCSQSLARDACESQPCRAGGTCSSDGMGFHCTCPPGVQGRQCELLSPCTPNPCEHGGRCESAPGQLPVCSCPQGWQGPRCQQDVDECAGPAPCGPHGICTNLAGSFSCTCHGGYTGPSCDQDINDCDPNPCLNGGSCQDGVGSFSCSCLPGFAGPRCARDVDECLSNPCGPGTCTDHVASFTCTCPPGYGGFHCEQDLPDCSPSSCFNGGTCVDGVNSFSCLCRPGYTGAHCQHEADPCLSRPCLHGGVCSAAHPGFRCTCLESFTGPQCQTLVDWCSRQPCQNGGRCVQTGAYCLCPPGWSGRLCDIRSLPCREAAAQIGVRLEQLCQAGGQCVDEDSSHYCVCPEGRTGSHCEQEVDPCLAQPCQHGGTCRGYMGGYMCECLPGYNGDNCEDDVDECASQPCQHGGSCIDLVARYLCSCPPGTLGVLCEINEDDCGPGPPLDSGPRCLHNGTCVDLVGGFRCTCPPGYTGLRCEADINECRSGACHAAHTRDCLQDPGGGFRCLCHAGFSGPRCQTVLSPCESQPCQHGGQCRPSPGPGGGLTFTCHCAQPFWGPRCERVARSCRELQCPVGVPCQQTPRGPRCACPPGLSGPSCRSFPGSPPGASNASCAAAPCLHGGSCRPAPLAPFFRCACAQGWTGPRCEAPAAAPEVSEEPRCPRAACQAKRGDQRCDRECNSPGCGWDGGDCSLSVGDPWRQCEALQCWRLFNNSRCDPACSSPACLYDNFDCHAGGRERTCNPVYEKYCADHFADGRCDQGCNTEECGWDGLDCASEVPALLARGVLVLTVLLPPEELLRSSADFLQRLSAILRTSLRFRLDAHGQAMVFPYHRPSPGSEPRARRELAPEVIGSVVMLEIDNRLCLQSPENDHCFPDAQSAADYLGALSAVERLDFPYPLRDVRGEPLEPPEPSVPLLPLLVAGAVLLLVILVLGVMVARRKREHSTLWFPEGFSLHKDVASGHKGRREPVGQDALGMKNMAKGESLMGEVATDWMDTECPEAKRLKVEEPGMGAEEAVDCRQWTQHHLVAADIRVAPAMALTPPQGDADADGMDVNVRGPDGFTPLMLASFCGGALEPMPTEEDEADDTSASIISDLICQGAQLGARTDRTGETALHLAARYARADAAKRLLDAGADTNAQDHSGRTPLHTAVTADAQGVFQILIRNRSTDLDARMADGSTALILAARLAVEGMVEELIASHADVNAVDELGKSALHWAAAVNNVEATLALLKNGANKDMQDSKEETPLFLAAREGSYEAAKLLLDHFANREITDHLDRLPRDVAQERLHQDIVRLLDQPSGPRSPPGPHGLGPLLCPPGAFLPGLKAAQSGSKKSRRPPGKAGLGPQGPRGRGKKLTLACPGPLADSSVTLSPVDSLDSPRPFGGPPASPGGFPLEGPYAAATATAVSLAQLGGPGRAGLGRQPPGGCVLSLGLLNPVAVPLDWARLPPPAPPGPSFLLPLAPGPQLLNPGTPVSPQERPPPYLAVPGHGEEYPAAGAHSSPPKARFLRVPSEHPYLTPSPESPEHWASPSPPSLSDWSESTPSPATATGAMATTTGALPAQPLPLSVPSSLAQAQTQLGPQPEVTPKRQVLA
Chain of Pro-neuregulin-1, membrane-bound isoform (Homo sapiens) (Q02297 whole entry, looked up, the tested form may be a part, canonical isoform): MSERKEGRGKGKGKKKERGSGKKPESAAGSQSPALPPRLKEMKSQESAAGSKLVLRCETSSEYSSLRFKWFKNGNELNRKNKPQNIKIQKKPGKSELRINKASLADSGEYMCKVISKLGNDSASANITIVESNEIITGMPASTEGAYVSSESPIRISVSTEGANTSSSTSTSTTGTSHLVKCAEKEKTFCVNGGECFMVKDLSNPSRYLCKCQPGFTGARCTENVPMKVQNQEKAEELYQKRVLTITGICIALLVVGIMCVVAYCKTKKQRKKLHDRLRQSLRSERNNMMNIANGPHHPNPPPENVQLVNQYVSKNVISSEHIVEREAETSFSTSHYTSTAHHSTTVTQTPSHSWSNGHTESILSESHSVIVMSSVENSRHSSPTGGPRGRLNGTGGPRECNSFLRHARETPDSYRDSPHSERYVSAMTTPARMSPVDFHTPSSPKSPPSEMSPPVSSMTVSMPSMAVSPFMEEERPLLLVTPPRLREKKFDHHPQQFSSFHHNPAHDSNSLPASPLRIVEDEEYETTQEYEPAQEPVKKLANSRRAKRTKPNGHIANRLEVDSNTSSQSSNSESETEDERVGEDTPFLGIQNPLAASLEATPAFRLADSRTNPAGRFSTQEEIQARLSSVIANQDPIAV
Chain of Torsin-1A-interacting protein 2 (Homo sapiens) (Q8NFQ8 whole entry, looked up): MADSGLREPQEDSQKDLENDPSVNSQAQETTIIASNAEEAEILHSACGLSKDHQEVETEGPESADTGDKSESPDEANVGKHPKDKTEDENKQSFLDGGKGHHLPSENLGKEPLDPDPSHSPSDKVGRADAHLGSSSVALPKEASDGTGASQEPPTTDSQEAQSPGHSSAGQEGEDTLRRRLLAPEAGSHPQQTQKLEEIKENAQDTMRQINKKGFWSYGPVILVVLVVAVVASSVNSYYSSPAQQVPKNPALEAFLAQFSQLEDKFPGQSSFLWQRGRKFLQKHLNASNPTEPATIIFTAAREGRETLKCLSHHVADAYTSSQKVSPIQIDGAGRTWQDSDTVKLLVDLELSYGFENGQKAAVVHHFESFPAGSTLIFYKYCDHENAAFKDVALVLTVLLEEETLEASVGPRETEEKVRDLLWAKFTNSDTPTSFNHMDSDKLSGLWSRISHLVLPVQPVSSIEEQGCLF

Row | Structure (SMILES) | composite z-score [1] | composite z-score [2] | composite z-score [3] | composite z-score [4] | composite z-score [5] | composite z-score [6] | composite z-score [7] | z-score [8] | composite z-score [9] | composite z-score [10] | composite z-score [11] | z-score [12] | z-score [13] | z-score [14] | composite z-score [15] | z-score [16] | composite z-score [17] | composite z-score [18] | composite z-score [19] | composite z-score [20]
1 | CCOC(=O)C1=CC[C@@H](c2ccc(OC)cc2)N(S(=O)(=O)c2ccc(C)cc2)[C@H]1c1ccc(C)cc1 | -0.208 | -0.236 | -0.062 | 0.584 | 1.52 | 0.46 | 1.05 | 0.0599 (inactive) | 1.11 | -0.0618 | 0.966 | 0.106 (inactive) | 0.529 (inactive) | 0.53 (inactive) | 2.84 | -0.747 (inactive) | 0.194 | 0.191 | 1.09 | 0.0656
2 | COc1ccc([Si](C)(C)[C@H]2[C@H](CCO)O[C@@]3(C(=O)N(Cc4cccc(N(C=O)c5ccccc5)c4)c4ccccc43)[C@@H]2C)cc1 | -0.364 | 0.35 | 0.0155 | 1.09 | 1.14 | 0.97 | 1.08 | -0.837 (inactive) | 0.638 | -0.236 | 1.56 | 1.08 (inactive) | 0.604 (inactive) | 10.6 (active) | 2.91 | 2.01 (inactive) | 0.0893 | 0.785 | 1.07 | 0.0004
3 | O=C(NC1CC1)[C@@H]1c2ccccc2C(=O)N(Cc2cc(C(F)(F)F)cc(C(F)(F)F)c2)[C@H]1c1ccc(CO)cc1 | -0.758 | 0.332 | -0.223 | 0.0757 | -0.134 | 1.4 | 1.36 | 0.102 (inactive) | -0.131 | -0.863 | 1.43 | -0.523 (inactive) | -1.38 (inactive) | -0.108 (inactive) | 2.92 | -0.275 (inactive) | -0.508 | 0.76 | 0.491 | -0.399
4 | COC(=O)C1=CC(CCCO)=CC(c2cccs2)N(Cc2cc3c(cc2Br)OCO3)C=C1C(=O)OC (stereo not given) | 0.0066 | 0.951 | 0.0931 | 1.02 | 1.27 | 1.66 | 1.33 | -2.18 (inactive) | 0.182 | 0.0972 | 1.56 | 0.74 (inactive) | -0.997 (inactive) | 0.132 (inactive) | 3.17 | 0.923 (inactive) | 0.109 | 0.404 | 1.12 | 0.236
5 | CN(C)CCCC[C@@H]1NC(=O)[C@@H]2C[C@H](C(=O)NCCCCCCNC(=O)CS)[C@H](c3ccc(O)cc3)N2C1=O | -0.195 | 0.991 | -0.0959 | 0.204 | 0.262 | 0.133 | 0.975 | 0.133 (inactive) | -0.114 | -0.0645 | 1.33 | -0.378 (inactive) | -0.472 (inactive) | 0.0236 (inactive) | 2.79 | -0.744 (inactive) | -0.269 | 1.13 | 0.65 | 0.123
6 | Cc1ccc(C(C)CC(O)C2C=CC3C(=O)N(C)C(=O)C3N2Nc2ccccc2)o1 (stereo not given) | -0.138 | 0.0897 | 0.0876 | 0.75 | 1.44 | 0.812 | 1.09 | 0.651 (inactive) | 1.44 | -0.0994 | 1.55 | 0.121 (inactive) | 0.388 (inactive) | 0.651 (inactive) | 0.788 | -1.47 (inactive) | 0.0997 | 0.555 | 1.07 | -0.0167
7 | COc1ccc([Si](C)(C)[C@@H]2[C@@H](CC(=O)N(CCO)Cc3ccccc3)O[C@]3(C(=O)N(Cc4ccc(N5C(=O)c6cccc7cccc5c67)cc4)c4ccccc43)[C@H]2C)cc1 | -0.0031 | 0.407 | -0.0876 | 0.181 | 0.494 | 0.933 | 0.956 | -1.76 (inactive) | -0.0542 | -0.353 | 1.57 | 0.655 (inactive) | 0.27 (inactive) | 3.51 (inactive) | 1.63 | 0.309 (inactive) | -0.0785 | 0.77 | 0.223 | -0.116
8 | O=C(NC1CC1)[C@@H]1c2ccccc2C(=O)N(CC23CC4CC(CC(C4)C2)C3)[C@H]1c1ccc(CO)cc1 | -0.314 | 0.179 | 0.0319 | 0.581 | 1.44 | 0.264 | 1.29 | -3.56 (inactive) | 0.556 | -0.0645 | 1.53 | -0.706 (inactive) | -0.682 (inactive) | -0.437 (inactive) | 3.15 | -0.103 (inactive) | -0.2 | 1.47 | 1.02 | 0.0201
9 | Cc1ccc(F)cc1S(=O)(=O)N[C@H]1CCN(Cc2ccc(OC(C)C)cc2)C1 | -0.347 | 0.325 | -0.201 | -0.0293 | -0.563 | -0.0273 | 0.629 | -1.84 (inactive) | 0.101 | -0.132 | 1.48 | -1.09 (inactive) | -13.1 (active) | -1.03 (inactive) | 1.17 | -2.66 (inactive) | -0.218 | 1.41 | 0.0527 | -0.18
